SMILES strings stand for the structures. About 2,800 (0.78%) of roughly 360,000 compounds were called active. This is one part of a sample in which actives are shown more often than they occur. Unmarked numbers belong to inactive results. No stated cut-off is given here; in the data, active means inhibition above about 26%; inactive means the rest.

In PubChem BioAssay AID602399 (Sanford-Burnham Center for Chemical Genomics, 2012) one finds inhibition data, which are given here for 25 compounds.

This experiment deals with Nicotinate-nucleotide adenylyltransferase NadD (Staphylococcus aureus N315). In words: inhibitors of S. aureus NadD, primary screen, biochemical, colorimetric, uHTS (AID 602399). The following applies: purified NadD enzyme, colorimetric absorbance read-out; at 20 µM; active compounds read high.
For `Cc1ccc(-c2nn(-c3ccccc3)cc2/C=C2\SC(=S)N(CCCCCC(=O)O)C2=O)o1`, the inhibition was 34.1% (active).

`COCCNC(=O)/C(C#N)=C/c1cccc(OCc2ccccc2)c1`: the inhibition is -8.65%.

In the case of `O=C(O)C1=NN(c2c(F)c(F)cc(F)c2F)C(=O)CC1`, the inhibition is -2.16%.

Take `COC(=O)c1sccc1NC(=O)CSc1ccccc1NS(=O)(=O)c1cc(Cl)ccc1Cl`: the inhibition is 8.33%.

Regarding `CCOC(=O)C(Sc1ncc(C#N)c(N)n1)C(C)C` (stereo not given), the inhibition was 2.12%.

In the case of `N#CC1=C(N)Oc2c(sc3ccccc23)C1c1ccco1` (stereo not given), the inhibition was 33.4% (active).

As for `CCCN(c1ccc(C(C)C)cc1)S(=O)(=O)c1c(C)[nH]c(=O)[nH]c1=O`, the inhibition was 6.85%.

For the compound `COc1ccc(C)cc1NC(=O)c1cc(-c2ccccc2)nc2c1cnn2C(C)C`, the inhibition was -10.2%.

As for `COc1ccc(C2(CNC(=O)C(c3ccccc3)c3ccccc3)CCOCC2)cc1OC`, the inhibition was -2.03%.

Turning to `C/C(=N\NC(=O)c1ccc(NS(=O)(=O)c2cccs2)cc1)c1ccc2ccccc2c1`, the inhibition was 11.2%.

As for `CN(C)C(=O)Cn1c(=O)n(S(=O)(=O)c2ccccc2)c2ccccc21`, the inhibition was -0.572%.

With `COc1cc(C2CC(=O)N3CN(Cc4ccccc4)CSC3=C2C#N)ccc1OCc1ccccc1` (stereo not given), the inhibition is 31.4% (active).

Take `COc1ccc(Cl)cc1C=CC=NNC(=O)c1ccncc1`: the inhibition was 9.06%.

For `Cc1ccc(Cl)c(NC(=O)CN(C)CC(=O)Nc2ccc(F)c(F)c2F)c1Cl`, the inhibition was 2.14%.

Take `FC(F)(F)C1CCCN(c2nsc3ccccc23)C1` (stereo not given): the inhibition is 34.7% (active).

In the case of `COc1ccccc1N(CC(=O)Nc1ccc(C)cc1Cl)S(=O)(=O)c1cccs1`, the inhibition is -10.3%.

Take `COc1cc(-c2noc(C3CCCN(S(=O)(=O)c4cccc(Cl)c4)C3)n2)cc(OC)c1OC` (stereo not given): the inhibition is -12.5%.

For `O=C1c2cccc(OCC(=O)N3N=C(c4cccs4)CC3c3ccc(F)cc3)c2CCN1Cc1ccccc1` (stereo not given), the inhibition was 26.5%.

As to `CCOc1ccc(-c2cn(S(=O)(=O)c3cccc4nsnc34)nc2N)cc1`, the inhibition was -0.18%.

On to `COc1ccc(/C=C(\C#N)C(=O)NCCCn2ccnc2)cc1`, for which the inhibition was -0.938%.

With `COc1ccc2oc(=O)cc(CN3CCOCC3)c2c1`, the inhibition is 0.645%.

On to `C(=C\c1ccccc1)/CSc1nnc(-c2cccnc2)n1Cc1ccco1`, for which the inhibition is 14.6%.

Consider `CCSC1=NCCN1C(=O)c1ccc(S(=O)(=O)N(CC)CC)cc1`, for which the inhibition is 3.55%.

With `CC(C)(C)C(=O)CCN1C(=O)C2(OCCO2)c2ccccc21`, the inhibition was -0.902%.

In the case of `O=C(CCc1ccccc1)NNc1ccc(F)cc1`, the inhibition was -2.34%.

As usually defined, the inhibition is the relative decrease from the control value, in per cent.
